# Data: PubChem BioAssay (NCATS)
# Inconclusive results are not listed. Active and inactive are the calls of the source. Calls follow the shape of the dose curve; as a rule, active = well fitted inhibition curve with a large enough effect; inconclusive = small, poorly fitted or top-dose-only effect; inactive = flat fitted curve, though single readings scatter.
# System: PC49
# Experiment: qHTS profiling for inhibitors of Plasmodium falciparum proliferation (AID 504749); also: nearly all actives have a fitted effect of over 60% in size
# Settings: P. falciparum in erythrocytes, SYBR Green DNA, 72 h; series mostly up to 28.7 µM
# In short: (§1)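 Parasite proliferation within erythrocytes, 72 h exposure. Endpoint: SYBR Green I fluorescence after overnight lysis at room temperature. Controls: 0.29 uM artemisinin, DMSO.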
# Potency is read from the fitted curve at half-maximal effect.
row,Compound,Potency
1,Nc1ncnc2nc[nH]c12,inactive
2,O=C(Nc1ccc(Cl)cc1)Nc1ccc(Cl)c(Cl)c1,2.24 µM (active)
3,CCCCCCCCCCCCCCCC[N+](C)(C)Cc1ccccc1,10 µM (active)
4,CCCCCCCCCCCCCC[N+](C)(C)C,inactive
5,O=[N+]([O-])c1ccc(O)c2ncccc12,inactive
6,O=S(=O)(O)c1ccc2nc(-c3ccccc3)[nH]c2c1,inactive
7,CC(NCCC(c1ccccc1)c1ccccc1)c1ccccc1 (configuration not stated),5.01 µM (active)
8,CN1CCCN(C(c2ccccc2)c2ccc(Cl)cc2)CC1 (configuration not stated),5.01 µM (active)

# System: SC27B
# Experiment: as above
# Settings: P. falciparum in erythrocytes, SYBR Green DNA, 72 h; series mostly up to 28.7 µM
# In short: as §1
row,Compound,Potency
1,CCCCCCCCCCCCCCCC[n+]1ccccc1,10 µM (active)
2,Nc1ncnc2nc[nH]c12,inactive
3,O=C(Nc1ccc(Cl)cc1)Nc1ccc(Cl)c(Cl)c1,2.24 µM (active)
4,CCCCCCCCCCCCCCCC[N+](C)(C)Cc1ccccc1,1 µM (active)
5,CCCCCCCCCCCCCC[N+](C)(C)C,6.31 µM (active)
6,Nc1c2ccccc2nc2ccccc12,10 µM (active)
7,O=S(=O)(O)c1ccc2nc(-c3ccccc3)[nH]c2c1,inactive
8,CC(NCCC(c1ccccc1)c1ccccc1)c1ccccc1 (configuration not stated),11.2 µM (active)

# System: TAB109
# Experiment: as above
# Settings: P. falciparum in erythrocytes, SYBR Green DNA, 72 h; series mostly up to 28.7 µM
# In short: as §1
row,Compound,Potency
1,CCCCCCCCCCCCCCCC[n+]1ccccc1,8.91 µM (active)
2,Nc1ncnc2nc[nH]c12,inactive
3,O=C(Nc1ccc(Cl)cc1)Nc1ccc(Cl)c(Cl)c1,3.55 µM (active)
4,CN1CCC(Nc2ncc3ncnc(Nc4ccc(F)c(Cl)c4)c3n2)CC1,11.2 µM (active)
5,CCCCCCCCCCCCCCCC[N+](C)(C)Cc1ccccc1,3.98 µM (active)
6,CCCCCCCCCCCCCC[N+](C)(C)C,4.47 µM (active)
7,Nc1c2ccccc2nc2ccccc12,7.08 µM (active)
8,O=S(=O)(O)c1ccc2nc(-c3ccccc3)[nH]c2c1,inactive
9,CC(NCCC(c1ccccc1)c1ccccc1)c1ccccc1 (configuration not stated),12.6 µM (active)

# System: TAB113
# Experiment: as above
# Settings: P. falciparum in erythrocytes, SYBR Green DNA, 72 h; series mostly up to 28.7 µM
# In short: as §1
row,Compound,Potency
1,CCCCCCCCCCCCCCCC[n+]1ccccc1,5.01 µM (active)
2,Nc1ncnc2nc[nH]c12,inactive
3,O=C(Nc1ccc(Cl)cc1)Nc1ccc(Cl)c(Cl)c1,2.24 µM (active)
4,CCCCCCCCCCCCCCCC[N+](C)(C)Cc1ccccc1,14.1 µM (active)
5,CCCCCCCCCCCCCC[N+](C)(C)C,5.01 µM (active)
6,Nc1c2ccccc2nc2ccccc12,10 µM (active)
7,O=S(=O)(O)c1ccc2nc(-c3ccccc3)[nH]c2c1,inactive
